Assay [1] in a line: qHTS assay to identify small molecule agonists of the vitamin D receptor (VDR) signaling pathway - cell viability counter screen (AID 743224; active means well fitted curve in the direction sought with a large enough effect in the repeat runs; an effect the other way counts as inactive or inconclusive; further: nearly all actives have a fitted effect of over 50% in size; further: potency means the concentration at half of the fitted maximal effect). Summed up:
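Counter screen for cytotoxicity: VDR-bla cells at 2,000 cells/well, 16 h compound exposure, then CellTiter-Glo luminescence after the beta-lactamase measurement.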

Assay [2] is described as follows: qHTS assay to identify small molecule antagonists of the vitamin D receptor (VDR) signaling pathway - cell viability counter screen (AID 743225; active means well fitted curve in the direction sought with a large enough effect in the repeat runs; an effect the other way counts as inactive or inconclusive; further: nearly all actives have a fitted effect of over 50% in size; further: potency means the concentration at half of the fitted maximal effect). Summed up: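 Viability counter screen run in the same wells as the beta-lactamase reporter assay: HEK 293T VDR-UAS-bla cells, 16 h compound exposure at 37C with 3 nM (final) 1-alpha,25-dihydroxyvitamin D3. CellTiter-Glo luminescence, 30 min, room temperature.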

Assay [3] in a line: qHTS assay to identify small molecule agonists of the NFkB signaling pathway - cell viability counter screen (AID 1159515). Further: series mostly up to about 61 µM; nearly all actives have a fitted effect of over 55% in size. Summed up:
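Counter screen run alongside the NFkB-bla agonist assay: ME-180 reporter cells exposed to compounds for 5 hr, then lysed with CellTiter-Glo in the same wells. Luminescence, read after 30 min, reflects viable cells.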

Assay [4] can be described thus: qHTS assay to identify small molecule agonists of the endoplasmic reticulum stress response signaling pathway - cell viability counter screen (AID 1159517).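 Further: HeLa cells carrying an ER stress response element beta-lactamase reporter; series mostly up to about 61 µM; nearly all actives have a fitted effect of over 50% in size.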 The method in brief: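 ESRE-bla HeLa cells (1,500/well) were plated overnight at 37 C and exposed to compounds for 5 hr. After the 2 hr beta-lactamase substrate read, CellTiter-Glo went into the same wells, and luminescence was read after 30 min at room temperature.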

The nature of assay [5]: qHTS assay to identify small molecule antagonists of the retinoid-related orphan receptor gamma (ROR-gamma) signaling pathway - cell viability counter screen (AID 1159520; active means well fitted curve in the direction sought with a large enough effect in the repeat runs; an effect the other way counts as inactive or inconclusive; further: nearly all actives have a fitted effect of over 50% in size; further: potency means the concentration at half of the fitted maximal effect). The method in brief:
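Cytotoxicity was read from cellular ATP (CellTiter-Glo luminescence) after 16 hr at 37 C with 1 uM doxycycline induction. The inducer was added 2 hr after compound transfer to Tet-on ROR gamma CHO cells.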

The nature of assay [6]: qHTS assay to identify small molecule agonists of the AP-1 signaling pathway - cell viability counter screen (AID 1159525). Further: nearly all actives have a fitted effect of over 55% in size. Summed up: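 Intracellular ATP by Cell Titer Glo luminescence (30 min, RT) in the same ME-180 AP-1-bla wells after the 5 h compound exposure at 37 °C. Normalised to tetra n-octyl ammonium bromide and DMSO controls.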
Assay [7] is described as follows: qHTS assay to identify small molecule agonists of the AP-1 signaling pathway (AID 1159526).
For assay [8], the target named is Retinoic acid receptor RXR-alpha (Homo sapiens) (UniProt P19793). Nature of the assay: qHTS assay to identify small molecule agonists of the RXR signaling pathway (AID 1159527). Further: nearly all actives have a fitted effect of over 35% in size. Further: potency means the concentration at half of the fitted maximal effect. The method in brief:
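Agonist mode; 9-cis retinoic acid positive control. HEK 293T UAS-bla reporter cells, 2% charcoal-stripped FBS, 16 hr compound exposure at 37 C/5% CO2. LiveBLAzer B/G FRET substrate 2 hr RT; ex 405, em 460/530 nm.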

Assay [9] concerns the target Nuclear receptor ROR-gamma (Homo sapiens) (UniProt P51449). The assay is described as follows: qHTS assay to identify small molecule antagonists of the retinoid-related orphan receptor gamma (ROR-gamma) signaling pathway (AID 1159521; active means well fitted curve in the direction sought with a large enough effect in the repeat runs; an effect the other way counts as inactive or inconclusive). The method in brief: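 Luminescence readout (ONE-Glo, 30 min RT) after 16 h doxycycline induction; loss of signal scored as antagonism. CHO cells with TET-inducible RORγ and RORE-LUC reporter; compounds added 2 h before 1 uM final doxycycline.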

The structures appear in SMILES notation. Records with an inconclusive call do not appear. Activity calls are given as the source filed them. Unless noted, the call rests on the fitted dose curve.

Chain of Retinoic acid receptor RXR-alpha (Homo sapiens) (P19793 whole entry, looked up): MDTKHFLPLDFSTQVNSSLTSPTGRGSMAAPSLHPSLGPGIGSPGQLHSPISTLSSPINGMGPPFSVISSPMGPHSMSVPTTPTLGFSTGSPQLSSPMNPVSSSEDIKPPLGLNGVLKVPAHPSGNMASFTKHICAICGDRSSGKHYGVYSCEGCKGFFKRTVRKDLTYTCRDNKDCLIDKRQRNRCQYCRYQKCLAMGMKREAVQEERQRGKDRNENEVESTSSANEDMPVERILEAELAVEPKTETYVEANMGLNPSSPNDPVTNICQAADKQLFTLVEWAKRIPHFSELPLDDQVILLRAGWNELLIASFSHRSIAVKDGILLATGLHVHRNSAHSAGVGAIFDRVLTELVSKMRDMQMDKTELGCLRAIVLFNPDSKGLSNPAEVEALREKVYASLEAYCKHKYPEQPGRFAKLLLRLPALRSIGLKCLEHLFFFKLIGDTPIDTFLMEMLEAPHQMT

Consider `CCN(CC)CCNc1ccc(CNC=O)c2sc3ccc(OC)cc3c(=O)c12`, for which the Potency in assay [1] was 54.9 µM (active); in [2], 43.6 µM (active); in assay [5], 54.5 µM (active). In addition, the Potency entry in assay [3], in [4], in assay [6] and in [7] was “inactive” throughout.

`CN(C)CCCN1c2ccccc2Sc2ccccc21`: the Potency entry in [3], in assay [4], in [5] and in [6] was “inactive” in each case.

In the case of `Cc1oc(-c2ccccc2)nc1CCOc1cccc2c1ccn2CCC(=O)O`, the Potency entry in assay [1], in assay [2], in assay [3], in assay [4], in assay [5] and in [6] was “inactive” throughout. Moreover, the Potency in assay [8] was 17.4 µM (active).

On to `c1ccc(CNCCNCc2ccccc2)cc1`, for which the Potency result in [2], in [3], in [4], in assay [9] and in [7] was “inactive” each time.

In the case of `CCCCC(CC)COC(=O)CCCCCCCCC(=O)OCC(CC)CCCC` (stereo not drawn), the Potency result in [1], in assay [2], in [3], in assay [4], in [5] and in assay [6] was “inactive” each time. The Potency entry in assay [7] and in assay [8] was “inactive” each time.

Turning to `NCc1ccccc1Sc1ccccc1CO`, the Potency entry in [1], in assay [2], in [3], in assay [4], in assay [6] and in assay [7] was “inactive” in each case. The Potency result in [8] is “inactive”.

(Values after PubChem BioAssay (Tox21).)
